Compound activity from PubChem.
Hits are enriched below; roughly 19% of the tested compounds scored in any of these assays.
TDP1 cell CPT – DT40-hTDP1 cell growth loss with CPT; 420,000 tested, 12% active; chicken DT40 Tdp1-/-;hTDP1 cells + 20 nM CPT, ATP luminescence, 48 h; AID 686979; Potency, µM (highest dose often 46.2 µM), actives largely listed as inhibitors; also: nearly all actives have a fitted effect of over 55% in size
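Chicken DT40 Tdp1-/- cells stably complemented with human TDP1 were seeded at 400 cells/well in medium containing 20 nM camptothecin, exposed to pin-transferred compounds, and grown at 37 °C for at least 48 hr. Viability was read as ATP luminescence.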
HT1080 IDH1KD tx – HT-1080 IDH1 knockdown cell toxicity (counter line); HT-1080 IDH1 knockdown viability, ATP luminescence, 48 h; Potency, µM (top dose mostly 46.1 µM), hits mostly cytotoxic; 360,000 tested, 2% active
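Assay cells: HT-1080 with IDH1 knockdown, 750 per well, RPMI/5% FBS. Exposure: 48 h at 37 °C following 2 h pre-incubation. Read: CellTiter-Glo luminescence; fitted concentration-response, curve class assigned.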
ELG1 repair inh – inhibitors of ELG1-dependent DNA repair in HEK293T cells | HEK293T ELG1-luciferase reporter, luminescence, 16 h; DNA damage induced by 5-fluorouridine | Potency, µM (series often up to 46.1 µM), hits mostly inhibitors | 330,000 tested, 2.3% active | AID 504467; also: nearly all actives have a fitted effect of over 55% in size
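Overnight (16 hr) co-exposure of 2,000 cells/well to 5-fluorouridine and compound at 37 °C preceded detection. Luciferase was quantified via ONE-Glo luminescence; loss of signal denotes inhibition.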
IL1B secr inh – inflammasome signaling inhibition, IL-1 beta readout; 360,000 tested, 4.7% active; THP-1 LPS/ATP IL-1B secretion, AlphaLISA, 16 h; hits give low values; activity change, % at 57.5 µM; AID 743279; in the data active = activity change below about -50%; inconclusive = mostly about -30% to -49%
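THP-1 cells pretreated 1 hr with compounds (up to 57.5 uM final), then stimulated with LPS (250 ng/mL final) plus ATP (1.25 mM final); secreted IL-1B measured by AlphaLISA after 16 hr, decreased signal indicating inhibition.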
HT1080NT lethal – kills 2HG-producing HT-1080-NT fibrosarcoma cells. Potency, µM (top dose mostly 46.1 µM), actives largely listed as cytotoxic. 360,000 tested, 1.6% active. AID 686970. HT-1080-NT fibrosarcoma viability, CellTiter-Glo ATP luminescence, 48 h;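 also: NT is the 2HG producing partner of a matched IDH1 knockdown line; nearly all actives have a fitted effect of over 55% in size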
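HT-1080-NT; 750 cells/well; 5% FBS RPMI; 48 h compound, 37 degrees C; CellTiter-Glo luminescence; curve fitting and curve-class assignment.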
DT40 TDP1 no CPT – qHTS for Inhibitors of human tyrosyl-DNA phosphodiesterase 1 (TDP1): qHTS in cells in absence of CPT; 420,000 tested, 15% active; Potency, µM (top dose mostly 46.2 µM), most hits filed as inhibitors; DT40 Tdp1-/- hTDP1 cells, no CPT, ATP luminescence, 48 h; also: nearly all actives have a fitted effect of over 55% in size
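Chicken DT40 Tdp1-/- cells stably complemented with human TDP1 were seeded at 400 cells/well with DMSO in place of 20 nM camptothecin. After compound pinning, cells grew at least 48 hr at 37 °C; viability read by CellTiter-Glo luminescence.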
Numbers stand for hits; - = inactive; ? = inconclusive; . = no result given; ! = not active in a repeat. Unless noted, calls follow the shape of the dose curve; as a rule, active = well fitted curve in the direction sought with a large enough effect; inconclusive = small, poorly fitted or top-dose-only effect, or another doubt; inactive = no such curve, though single readings can be large; an effect the other way counts as inactive or inconclusive.

SMILES | TDP1 cell CPT | HT1080 IDH1KD tx | ELG1 repair inh | IL1B secr inh | HT1080NT lethal | DT40 TDP1 no CPT
CCOC(=O)CNc1nc(Cl)nc(N2CCCCC2)n1 | - | - | - | - | - | -
CCCCCCCCCCCCCCCC(=O)OC(C)C | - | . | . | . | . | -
COc1ccc(NC(=O)CSC(C)c2nc3ccccc3c(=O)[nH]2)cc1 (configuration not stated) | - | - | - | - | - | -
CNc1ccc2ncc(-c3cccc(C(=O)N(C)C)c3)n2n1 | ? | - | . | - | - | 12µM
Cc1ccc(NNC(=O)Nc2ccc(Cl)cc2)nn1 | 21µM | - | - | - | - | ?
CCOc1ccc(N(C(=O)/C=C/C(=O)Nc2cc(C)on2)C(C(=O)NC2CCCC2)c2ccccc2C)cc1 (configuration not stated) | 16µM | - | - | - | - | 16µM
CCCN(CCC)CCNC(=O)c1cc(Sc2ccc(Cl)cc2)nc2ccccc12 | 16µM | . | . | . | . | 18µM
O=C(Cn1c(=O)oc2cc(S(=O)(=O)N3CCCCC3)ccc21)NCc1ccc(F)cc1 | 5.17µM | . | . | . | . | 5.8µM
CCOc1ccccc1OCCCC(=O)NNC(=O)c1cc(C)oc1C | - | - | - | ? | - | -
Cc1ccc(N2CCN(/N=C/c3ccncc3)CC2)cc1 | 21µM | - | 18µM | - | - | 18µM
CCc1nc(SCC(=O)NC2CCCC2)c2c(=O)n(C)c(=O)n(C)c2n1 | - | - | - | - | - | -
COc1cccc(NC(=O)c2oc3ccccc3c2NC(=O)C2CCCCC2)c1 | ? | . | . | . | . | 16µM
Cc1c(-c2ccc(Br)cc2)nc2ccccn12 | - | - | ? | -80.9 | ? | ?
Cc1nnc(NC(=O)C2CCN(c3nnnn3-c3ccccc3)CC2)s1 | ? | - | - | - | - | -
COc1ccc(OC)c(-c2nc(C(N)=O)c3[nH]c(=O)n(-c4ccc(F)cc4)c3n2)c1 | - | - | - | - | - | -
COc1cc(/C=C/C(=O)OCC(=O)NCCN2C(=O)CSC2=O)ccc1OCC#N | - | - | - | - | - | -
O=C(CN1C(=O)c2cccnc2Oc2ccc(Cl)cc21)NCCCN1CCCCC1 | - | . | . | . | . | -
O=C(Nc1ccncc1)c1ccc(Cl)cc1 | ? | - | - | - | - | -
COc1ccc(C(CNC(=O)COc2ccc(-c3ccccc3)cc2)N2CCOCC2)cc1 (configuration not stated) | ? | ? | ? | -61 | - | ?
O=C(NC1CCCc2ccccc21)c1cccc(F)c1 (configuration not stated) | - | - | . | - | - | -
CC(C)CNC(=O)CSc1nc2nn(-c3ccccc3)c(=O)c-2c2n1CCCCC2 | - | - | - | -53 | - | -
C=CCN(CC=C)C(=S)NC(=O)c1ccc([N+](=O)[O-])cc1 | 5.8µM | - | - | - | - | 3.7µM
Cc1c(CNC(C)CCc2ccccc2)c(C(=O)O)c(C)n1Cc1ccc(F)cc1 (configuration not stated) | - | . | . | . | . | -
NC(=O)CSc1ncc2c(n1)-c1ccccc1N(Cc1ccccc1)S2(=O)=O | - | . | . | . | . | -
Cc1ccc(OCC(=O)N(Cc2ccc(N(C)C)cc2)C2CCS(=O)(=O)C2)cc1C (configuration not stated) | - | - | - | -72 | - | -
SMILES | TDP1 cell CPT | HT1080 IDH1KD tx | ELG1 repair inh | IL1B secr inh | HT1080NT lethal | DT40 TDP1 no CPT
CC(=O)c1ccc(NC(=O)Nc2ccc([N+](=O)[O-])cc2)cc1 | - | - | ? | - | - | -
O=S(=O)(Nc1ccc(N2CCCCC2)cc1)c1ccc(F)c(F)c1 | ? | - | - | - | - | 15µM
O=C(Nc1nc(=O)c2ccccc2s1)c1ccc(Cl)cc1 | ? | - | ? | - | - | ?
Cc1nc(N)sc1-c1csc(Nc2ccccc2)n1 | ? | - | ? | - | - | ?
NC(=O)c1ccc(-c2nc(-c3ccc4c(c3)OCO4)c(-c3ccccn3)[nH]2)cc1 | 21.1µM | . | . | . | . | 18.8µM
CC(C)c1ccc(NC(=O)CCNS(=O)(=O)c2ccc3c(c2)oc(=O)n3C)cc1 | - | . | . | . | . | -
CC(=O)C1=C(c2ccccc2)N(C(C)=O)n2c(nnc2C2CCCCC2)S1 | ? | . | . | . | . | 4.61µM
CCC(Sc1nc2ccncc2[nH]1)C(=O)Nc1cc(Cl)ccc1C (configuration not stated) | 29.1µM | - | - | - | - | 18.4µM
Cc1ccc(C)c(NC(=O)c2nnn(Cc3ccc(F)cc3Cl)c2N)c1 | 15µM | . | . | . | . | 6.5µM
Cn1c(=N)n(CC(=O)C(C)(C)C)c2ccccc21 | ? | - | ? | - | - | -
Cc1nn(CC(=O)NCCCN2CCC(Cc3ccccc3)CC2)c(=O)c2cc(-c3ccccc3)nn12 | 18.4µM | - | - | - | - | 18.4µM
CCC(C)Nc1nc(Cl)nc(N(C#N)CN2C(=O)c3ccccc3S2(=O)=O)n1 (configuration not stated) | 15µM | - | - | -66 | - | ?
C[C@@H]1CN([C@H](C)CO)S(=O)(=O)c2ccc(Br)cc2O[C@H]1CN(C)C(=O)Nc1ccccc1 | ? | - | . | ? | - | ?
COc1ccc(Nc2ncc(C(=O)N3CCN(c4ccc(OC)cc4)CC3)c3ccccc23)cc1 | 23.1µM | . | . | . | . | 16.4µM
CCC(C(=O)Nc1ccc(C(C)C)cc1)n1nc(C)n2c(cc3cc(C)ccc32)c1=O (configuration not stated) | 23µM | . | . | . | . | ?
Cc1cccc(NC(=O)CNC(=O)Cc2ccc(S(=O)(=O)N3CCOCC3)s2)c1C | - | - | - | - | - | -
O=C(O)[C@@H]1CCCN(S(=O)(=O)c2cccc3cccnc23)C1 | - | - | - | - | - | -
Nc1nc(NCc2ccco2)nc(N2CCN(Cc3ccccc3)CC2)c1[N+](=O)[O-] | ? | - | ? | - | - | 18µM
Cc1cc2c(cc1S(=O)(=O)N(CCN(C)C)Cc1ccco1)OCC(=O)N2 | - | . | . | . | . | -
CCc1ccc(NC(=O)C2CCC(CNS(=O)(=O)c3cccs3)CC2)cc1 (configuration not stated) | - | . | . | . | . | ?
